PNC inhibitor: High Content Assay for Compounds that inhibit the Assembly of the Perinucleolar Compartment. actives 3.1% (n = 140,000). activity change (PNC), negative = inhibition, % at 10 µM. PC3M PTB-GFP, PNC prevalence imaging, 16 h; hits give low values. AID 2417, 2010;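 active means readout at or below -70, meaning at least 70% loss of cells showing the perinucleolar compartment, a nuclear body marking cancer cells; inconclusive means readout between -30 and a set limit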
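PC3M cells stably expressing PTB-GFP, 750–1000 cells/well, treated 16 h at 37 °C with compound (23 nl of library stock), in duplicate. After paraformaldehyde fixation and Hoechst stain, imaged at 20x; PNC prevalence scored by image analysis.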
ALDH1A1 inh: qHTS Assay for Inhibitors of Aldehyde Dehydrogenase 1 (ALDH1A1); Purified ALDH1A1, NADH fluorescence, propionaldehyde substrate; Aldehyde dehydrogenase 1A1 (Homo sapiens), P00352; Potency, µM (doses to about 75.3 µM), hits mostly inhibitors; actives 7.3% (n = 220,000); AID 1030, 2008
LMNA splice mod: qHTS Assay for Modulators of Lamin A Splicing | HeLa LMNA splicing GFP/RFP minigene ratio, 48 h | Potency, µM (top dose mostly 46.1 µM), usual class: inhibitors | actives 0.01% (n = 200,000) | AID 1487, 2009; active means well fitted inhibition curve with a large enough effect in the signal ratio, with a control signal flat, not every such curve was filed as active; inconclusive means small, poorly fitted or top-dose-only effect, or effect the other way, or a change in a side signal; the % refers to the signal ratio
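S3 HeLa stable clones carrying a lamin A-EGFP splicing minigene plus DsRed2 were seeded at 600 cells/well in Opti-MEM with 2% FBS, pin-dosed and incubated 48 h at 37°C. Acumen cytometry (488 nm) gave the GFP/RFP total-intensity ratio.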
HPGD inh: qHTS Assay for Inhibitors of HPGD (15-Hydroxyprostaglandin Dehydrogenase). actives 4.3% (n = 150,000). Potency, µM, usual class: inhibitors. 15-hydroxyprostaglandin dehydrogenase [NAD(+)] (Homo sapiens), P15428. purified HPGD, NADH fluorescence kinetic, PGE2 substrate
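20 nM HPGD preincubated 15 min at room temperature with compound in 50 mM Tris-HCl pH 8, 0.01% Tween 20. Started with 1 mM NAD+ and 30 uM prostaglandin E2; NADH fluorescence (360/450 nm) read 5 times over 30-s intervals, last minus first.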
ALOX12 inhib: qHTS Assay for Inhibitors of 12-hLO (12-human lipoxygenase); Potency, µM (series often up to 57.1 µM), actives largely listed as inhibitors; purified 12-hLO, xylenol orange hydroperoxide absorbance; actives 0.12% (n = 150,000); active means well fitted inhibition curve with a large enough effect; inconclusive means small, poorly fitted or top-dose-only effect; further: nearly all actives have a fitted effect of over 55% in size
Target sequence (P18054 whole entry, looked up): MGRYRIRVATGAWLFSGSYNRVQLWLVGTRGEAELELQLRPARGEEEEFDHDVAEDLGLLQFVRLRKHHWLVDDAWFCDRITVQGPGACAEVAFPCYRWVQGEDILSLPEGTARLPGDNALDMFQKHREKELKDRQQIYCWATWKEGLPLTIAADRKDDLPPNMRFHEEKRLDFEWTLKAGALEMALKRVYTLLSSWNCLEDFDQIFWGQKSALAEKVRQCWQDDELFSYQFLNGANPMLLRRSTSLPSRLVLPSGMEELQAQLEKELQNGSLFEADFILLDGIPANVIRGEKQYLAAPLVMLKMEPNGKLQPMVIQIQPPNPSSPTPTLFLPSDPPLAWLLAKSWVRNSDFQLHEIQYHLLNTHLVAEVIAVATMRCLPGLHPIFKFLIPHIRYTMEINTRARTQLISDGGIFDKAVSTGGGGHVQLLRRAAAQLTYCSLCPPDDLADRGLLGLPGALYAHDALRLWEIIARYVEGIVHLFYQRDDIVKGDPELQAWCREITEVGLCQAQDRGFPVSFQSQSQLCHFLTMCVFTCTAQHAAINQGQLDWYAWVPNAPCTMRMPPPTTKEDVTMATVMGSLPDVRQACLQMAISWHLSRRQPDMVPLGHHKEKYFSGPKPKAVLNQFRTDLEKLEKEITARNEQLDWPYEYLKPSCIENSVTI
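Hydroperoxide output read as Fe(III)-xylenol orange absorbance, 573-to-405 nm ratio, after 30 min reaction with 40 uM arachidonic acid. Enzyme: 150 nM purified human 12hLO, 15 min compound preincubation; 25 mM Hepes pH 7.0, room temperature.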
A number is an active result; [ ] = dose if it differs, or a comment. Hits are enriched below; roughly 10% of the tested compounds scored in any of these assays. Unless noted, the call rests on the fitted dose curve; in most records, active means well fitted inhibition curve with a large enough effect (not every such curve was filed as active); inconclusive means small, poorly fitted or top-dose-only effect, or another doubt; inactive means no such curve, though single readings can be large or run the other way.

CCc1nc2sc3c(c2c(=O)n1NC(=O)CCl)CCCC3 was read as PNC inhibitor inconclusive, ALDH1A1 inh 13µM, LMNA splice mod inconclusive, HPGD inh inactive and ALOX12 inhib inactive.
COc1cccc(/C=N/NC(=O)c2cc3cc([N+](=O)[O-])ccc3s2)c1O was read as PNC inhibitor inconclusive, ALDH1A1 inh inactive, LMNA splice mod inconclusive, HPGD inh 28.2µM and ALOX12 inhib inactive.
`CC1(C)CC(=O)C(=Cc2cn(CCC#N)nc2-c2ccc(F)cc2)C(=O)C1` gave PNC inhibitor inconclusive, ALDH1A1 inh inactive, LMNA splice mod inactive, HPGD inh 20µM and ALOX12 inhib inactive.
`CCOC(=O)N/N=C1/C[C@@H](O)[C@@H](O)[C@@H]2[C@@H]3C(=O)N(C[C@@H]4CCCO4)C(=O)[C@H]3CC[C@H]12` gave ALDH1A1 inh inactive[13.5 µM].
For CCCCN(C)C(=O)CSc1nc2ccccc2nc1Cc1ccc(C)cc1 the results were LMNA splice mod inactive.
Screening Cc1ccc2cc3cc(C(=O)N(CC(=O)NC4CCCC4)c4cccc(C)c4C)sc3nc2c1 returned PNC inhibitor -106, ALDH1A1 inh inactive, LMNA splice mod inactive, HPGD inh inconclusive and ALOX12 inhib inactive.
For O=C(NCc1cccs1)C1CCN(c2ccc(S(=O)(=O)N3CCOCC3)cc2Cl)CC1 the results were PNC inhibitor -124.1, ALDH1A1 inh inactive, LMNA splice mod inconclusive, HPGD inh inactive and ALOX12 inhib inactive.
Screening COCCNC(=O)c1ccc2c(c1)nc(C)n2-c1cc(OC)c(OC)c(OC)c1 returned PNC inhibitor inactive, ALDH1A1 inh inactive, LMNA splice mod inactive, HPGD inh 14µM and ALOX12 inhib inactive.
Screening COc1ccc(Nc2nnc(-c3ccc(O)cc3)c3ccccc23)cc1C(N)=O returned ALDH1A1 inh inactive and LMNA splice mod inactive.
For CCOc1ccccc1NC(=O)C1CCN(S(=O)(=O)c2ccc3c(c2)CCCN3C(C)=O)CC1 the results were LMNA splice mod inactive.
Cc1cccc(C)c1NC(=O)c1oc2c(c1C)-c1nn(Cc3ccccc3)cc1CC2 was read as LMNA splice mod inactive.
For CC(C)(C)n1nnnc1C(c1cccc(C#N)c1)N1CCCCCC1 (centres undefined) the results were PNC inhibitor inactive, ALDH1A1 inh inconclusive, LMNA splice mod inactive, HPGD inh inactive and ALOX12 inhib inactive.
Screening COc1ccc(/C(O)=C2\C(=O)C(=O)N(CCN(C)C)C2c2cc(OC)c(OC)c(OC)c2)c(C)c1 (centres undefined) returned PNC inhibitor inactive, ALDH1A1 inh 28µM, LMNA splice mod inactive, HPGD inh inactive and ALOX12 inhib inactive.
`COC(=O)c1c(NC(=O)c2ccc(C)o2)sc2c1CCCCC2` gave PNC inhibitor inactive, ALDH1A1 inh inconclusive, LMNA splice mod inactive, HPGD inh inconclusive and ALOX12 inhib inactive.
`CC(=O)O[C@@H]1CC(C)=C2[C@H]1[C@H](C)CC[C@H]2/C=C(\C)C(=O)O` gave ALDH1A1 inh inactive, HPGD inh inactive and ALOX12 inhib inactive.
CCOC(=O)c1c(C)c(C(=O)N2CCN(C(=O)c3ccco3)CC2)c(C)n1C was read as PNC inhibitor inactive, ALDH1A1 inh 13µM, LMNA splice mod inactive, HPGD inh inactive and ALOX12 inhib inactive.
CC1CC1C(=O)Nc1nc(-c2ccccc2)cs1 (centres undefined) was read as PNC inhibitor inactive, ALDH1A1 inh 10µM, LMNA splice mod inconclusive, HPGD inh inactive and ALOX12 inhib inactive.
`COc1ccc(-c2[nH]ncc2CN2CCC(C(=O)N3CCOCC3)CC2)c(F)c1` gave ALDH1A1 inh inactive.
For CCC(C)C(=O)Nc1nc(C)c(-c2csc(Nc3ccc(Cl)cc3)n2)s1 (centres undefined) the results were PNC inhibitor inactive, ALDH1A1 inh 22µM, LMNA splice mod inactive[0.0737 µM], HPGD inh inconclusive and ALOX12 inhib inactive.
For Cc1ccc(N(C(=O)c2snc(C(N)=O)c2N)C(C(=O)NCCC(C)C)c2ccco2)cc1 (centres undefined) the results were ALDH1A1 inh inactive and LMNA splice mod inconclusive.
O=C(CSc1nnc(-c2ccncc2)o1)c1cccc([N+](=O)[O-])c1 was read as ALDH1A1 inh 14µM and LMNA splice mod inactive.
`CCC(CC)C(=O)Nc1cccc(C(=O)NCc2ccco2)c1` gave PNC inhibitor -115, ALDH1A1 inh inactive, LMNA splice mod inactive, HPGD inh inactive and ALOX12 inhib inactive.
`c1ccc2c(CSc3nnc(-c4ccncc4)o3)cccc2c1` gave PNC inhibitor inactive, ALDH1A1 inh inactive, LMNA splice mod inactive, HPGD inh 25.1µM and ALOX12 inhib inactive.
CCCCOc1ccc(C(O)(CC)CCN2CCOCC2)cc1 (centres undefined) was read as PNC inhibitor inconclusive, ALDH1A1 inh 7.94µM, LMNA splice mod inactive, HPGD inh inactive and ALOX12 inhib inactive.
Screening Cc1ccc(S(=O)(=O)N(C)C)cc1NC(=O)CCc1ccccc1 returned ALDH1A1 inh 4.5µM and LMNA splice mod inactive.
Screening Cc1cccc(O)c1 returned ALDH1A1 inh inactive, HPGD inh inactive and ALOX12 inhib inactive[0.00818 µM].
For O=C(Cn1cnc2c(nnn2Cc2ccc(F)cc2)c1=O)Nc1cccc(F)c1 the results were ALDH1A1 inh inactive.
`O=[N+]([O-])c1ccc(N=Nc2ccc(O)cc2O)cc1` gave PNC inhibitor inactive, ALDH1A1 inh 10µM, LMNA splice mod inconclusive, HPGD inh inactive and ALOX12 inhib inactive.
Screening CCOc1ccccc1NC(=O)c1c(NCc2ccc(OC)c(OC)c2OC)sc2c1CCC(C)C2 (centres undefined) returned LMNA splice mod inactive.
Screening O=C(CSc1ccc2c(c1)OCCO2)NCc1ccco1 returned PNC inhibitor inactive, ALDH1A1 inh 14µM, LMNA splice mod inactive, HPGD inh 25µM and ALOX12 inhib inactive.
For O=c1cc(-c2cccc(O)c2)oc2cc(O)ccc12 the results were ALDH1A1 inh inconclusive, HPGD inh inconclusive and ALOX12 inhib inactive.
Screening CCOc1ccc(-n2cnnn2)cc1S(=O)(=O)NC1CC1 returned PNC inhibitor inactive, ALDH1A1 inh inactive, LMNA splice mod inactive, HPGD inh inactive and ALOX12 inhib inactive.
C=CCNC(=S)Nc1sc2c(c1C(=O)OCC)CCN(C(=O)OCC)C2 was read as PNC inhibitor inactive, ALDH1A1 inh 20µM, LMNA splice mod inactive, HPGD inh inactive and ALOX12 inhib inactive.
For c1csc(Cn2nnnc2CN2CCN(c3nc4ccccc4s3)CC2)c1 the results were PNC inhibitor inconclusive, ALDH1A1 inh 16µM, LMNA splice mod inconclusive, HPGD inh inactive and ALOX12 inhib inactive.
For COc1ccc(/C=C2\N=C(SC)SC2=O)cc1OC the results were PNC inhibitor inconclusive, ALDH1A1 inh inactive, LMNA splice mod inactive, HPGD inh inactive and ALOX12 inhib inactive.

Source: PubChem BioAssay (National Center for Advancing Translational Sciences (NCATS))
